Several values for one entry are separate records, joined by “and”; a condition that tells them apart may be missing. Identical values can stand only once. ± gives the standard deviation of the averaged measurements.
The compounds below were run on SW480 (assay: TCF/Wnt firefly luciferase reporter signal relative to plate median (fraction of plate median); higher = higher Wnt reporter signal). Details: 5 µM; treatment time 24 h; reporter: 7TFP.
In short: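 After seeding in 384-well plates, colorectal cancer cell lines carrying stable lentiviral TCF/Wnt firefly luciferase reporters (7TFP or TCF4/Wnt) were left 24 h. Library compounds were then added at a final 5 µM for 24 h. A Tecan F500 reader measured firefly luciferase or CellTiterGlo luminescence on parallel plates, with each well normalised to the plate median by webcellHTS2 (additive, no log transformation), and two independent replicates averaged.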

Structure (SMILES) | TCF/Wnt firefly luciferase reporter signal
O=C(c1ccc(OCCN2CCCCC2)cc1)c1c(-c2ccc(O)cc2)sc2cc(O)ccc12 | 0.926 ± 0.078
OCC(O)C(O)C(O)CO (stereo not given) | 1.06 and 1.04
COc1cc2c(cc1OC)[C@@H]1Cc3ccc(OC)c(OC)c3CN1CC2 | 1.03 ± 0.028
NCCCCNCCCN | 1.12 ± 0.13
COc1cc(C)c2c(c1C=O)Oc1c(c(C)c(O)c3c1C(O)OC3=O)OC2=O (stereo not given) | 0.927 ± 0.077
COc1ccc(-c2cc(=O)c3c(O)cc(O)cc3o2)cc1 | 1.01 ± 0.091
C[C@]12C=CC(=O)C=C1CC[C@H]1[C@@H]3C[C@@H](O)[C@](O)(C(=O)CO)[C@@]3(C)C[C@H](O)[C@@]12F | 0.89 ± 0.15
COC(=O)Nc1nc2cc([S+]([O-])c3ccccc3)ccc2[nH]1 (stereo not given) | 0.885 ± 0.12
C=C1CCC2C(CC2(C)C)C(=C)CC/C1=N/O (stereo not given) | 0.907 ± 0.037
CC(=O)O[C@H]1CC[C@]2(C)[C@H]3CC=C4[C@@H]5CC(C)(C)CC[C@]5(C)CC[C@@]4(C)[C@]3(C)CC[C@H]2C1(C)C [beta-AMYRIN ACETATE] | 1.07 ± 0.014
CN(C(=O)C(Cl)Cl)c1ccc(OC(=O)c2ccco2)cc1 | 0.934 ± 0.043
CC1CC2C3CCC4=CC(=O)C=CC4(C)C3(F)C(O)CC2(C)C1C(=O)CO (stereo not given) | 1.04 ± 0.057
CC(=O)O[C@H]1CC[C@]2(C)C3=CC(=O)[C@@]4(C)C(C[C@@H]5OC6(OCC(C)CC6Br)[C@@H](C)[C@@H]54)C3CC[C@H]2C1 (stereo partly drawn) [3beta-ACETOXY-23-BROMO-ISOALLOSPIROST-9 (11)-ENE-12-ONE] | 1.1 ± 0.035
CO[C@@H]1[C@H](O)[C@@H](C)O[C@@H](OC[C@H]2[C@@H]3O[C@H]3/C=C/C(=O)[C@@](C)(O)C[C@H](C)[C@H](O[C@@H]3O[C@H](C)C[C@H](OC)[C@H]3O)[C@@H](C)/C=C/C(=O)O[C@@H]2C)[C@@H]1OC [Chalcomycin] | 0.965 ± 0.034
CC(C)COCC(CN(Cc1ccccc1)c1ccccc1)N1CCCC1 (stereo not given) | 0.937 ± 0.085
COc1cccc2c(C)cc(=O)[nH]c12 | 1.11 ± 0.085
CC1(C)CCC[C@]2(C)[C@@H]3[C@H]1[C@@H](O)[C@@]2(C)C[C@H]3O | 1.13 ± 0.014
O=c1ccc2ccccc2o1 | 0.984 ± 0.018
CCC[C@H](N[C@@H](C)C(=O)N1[C@H](C(=O)O)C[C@@H]2CCCC[C@@H]21)C(=O)OCC | 1.08 ± 0.078
O=c1cc(-c2ccccc2)oc2cc(O)cc(O)c12 | 1.09 ± 0.064

Structure (SMILES) | TCF/Wnt firefly luciferase reporter signal
NC[C@H]1CC[C@H](C(=O)O)CC1 | 0.981 ± 0.028
CCC1(c2ccccc2)C(=O)NCNC1=O | 1.06 ± 0.028
Oc1c(Br)cc(Br)c2cccnc12 | 1.12 ± 0.028
Cc1cnc(NC(=O)C2=C(O)c3ccccc3S(=O)(=O)N2C)s1 | 1.03 ± 0.044
COC1=CC(=O)c2c(O)c3c(c(O)c2C1=O)OC1(Oc2c(cc4cc(C)oc(=O)c4c2O)C2OC21)C3O (stereo not given) [Griseorhodin A] | 1.01 ± 0.014
N/C(=N\C(=O)c1nc(Cl)c(N)nc1N)NCc1ccccc1 | 1.04 ± 0.066
NCc1ccc(S(N)(=O)=O)cc1 | 1.12 ± 0.078
O=c1cc(-c2ccccc2)oc2cc(O)c(O)cc12 | 1 ± 0.12
CC(=O)Oc1cccc(O)c1 | 1.05 ± 0.028
CC(C)=CC1C(C(=O)O)C1(C)C (stereo not given) | 1.02 ± 0.058
OCCOCCN1CCN(C2=Nc3ccccc3Sc3ccccc32)CC1 | 1.08 ± 0.014
Nc1nc(/C(=C/CC(=O)O)C(=O)N[C@@H]2C(=O)N3C(C(=O)O)=CCS[C@H]23)cs1 | 1.01 ± 0.052
CN1CCCC(n2nc(Cc3ccc(Cl)cc3)c3ccccc3c2=O)CC1 (stereo not given) | 1.06 ± 0.057
O=c1c(O)cccc2cc(O)c(O)c(O)c12 | 0.944 ± 0.094
Oc1ccc([C@H]2Oc3cc(O)cc(O)c3C[C@H]2O)cc1 | 1.01 ± 0.07
CCOC(=O)c1ccc(O)cc1 | 0.998 ± 0.059
C[C@@H]1C(=O)O[C@H]2C[C@@]34[C@H]5C[C@@H](C(C)(C)C)[C@]36[C@@H](OC(=O)[C@@H]6O)O[C@@]4(C(=O)O5)[C@]21O | 1.03 ± 0.11
COc1ccc(-c2coc3cc(OC)cc(OC)c3c2=O)cc1 | 1.04 ± 0.028
C[C@H]1C[C@@H]2[C@H]([C@@H](O)C[C@@]3(C)[C@H]2CC[C@]3(O)C(=O)CO)[C@@]2(C)C=CC(=O)C=C12 | 1.02 ± 0.062
COC(=O)Nc1nc2cc(C(=O)c3ccccc3)ccc2[nH]1 | 0.94 ± 0.023

— the supplement of paper PMC6522484
